# Experimental data reported in PubChem BioAssay (EPA / NIEHS).
# Values joined by “and” are separate entries in the source; they are usually repeats but may differ in a detail not shown here. Equal entries are not always repeated. Inconclusive results are not listed. Active and inactive are the calls of the source. How the source made its calls: active means hit-call score of the fitted dose curve at least 0.9, where 1 is the maximum; inconclusive means response in the unintended direction; inactive means score below 0.9.
# Molecular target: rat Mineralocorticoid Receptor (MR), Nr3c2 (gene 25672) (UniProt P22199)
# Sequence (P22199 whole entry, looked up): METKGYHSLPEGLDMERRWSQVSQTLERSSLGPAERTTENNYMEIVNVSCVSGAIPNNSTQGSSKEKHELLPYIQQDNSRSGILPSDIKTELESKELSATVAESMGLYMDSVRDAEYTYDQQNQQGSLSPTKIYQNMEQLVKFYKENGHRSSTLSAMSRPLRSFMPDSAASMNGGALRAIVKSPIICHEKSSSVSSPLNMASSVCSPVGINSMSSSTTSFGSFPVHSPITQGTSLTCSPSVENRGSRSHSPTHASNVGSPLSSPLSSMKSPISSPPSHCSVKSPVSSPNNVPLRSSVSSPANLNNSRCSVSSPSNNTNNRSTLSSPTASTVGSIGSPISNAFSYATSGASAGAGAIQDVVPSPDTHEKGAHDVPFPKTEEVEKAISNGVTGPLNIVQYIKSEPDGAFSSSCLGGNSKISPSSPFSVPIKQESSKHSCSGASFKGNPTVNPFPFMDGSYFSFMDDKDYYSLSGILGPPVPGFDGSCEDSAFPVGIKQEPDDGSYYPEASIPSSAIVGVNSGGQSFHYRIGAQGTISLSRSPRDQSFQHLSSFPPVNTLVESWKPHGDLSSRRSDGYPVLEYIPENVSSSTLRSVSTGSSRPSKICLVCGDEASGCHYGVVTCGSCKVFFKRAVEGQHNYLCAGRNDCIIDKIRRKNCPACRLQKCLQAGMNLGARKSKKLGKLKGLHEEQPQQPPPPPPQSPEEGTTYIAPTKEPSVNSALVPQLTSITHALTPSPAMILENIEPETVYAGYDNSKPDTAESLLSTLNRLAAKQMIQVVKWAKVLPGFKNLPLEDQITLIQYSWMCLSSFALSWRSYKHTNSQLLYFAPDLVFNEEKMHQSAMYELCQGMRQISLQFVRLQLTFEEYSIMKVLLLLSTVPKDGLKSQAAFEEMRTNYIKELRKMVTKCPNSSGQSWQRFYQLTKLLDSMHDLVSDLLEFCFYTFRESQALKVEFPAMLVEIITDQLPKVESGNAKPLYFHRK
# Assay: NVS_NR_rMR: NovaScreen (NVS) Nuclear Receptor Binding Assay for rat Mineralocorticoid Receptor (MR) (AID 2283355)
# In short: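 Radioligand displacement, scintillation readout; tissue source adrenalectomized rat brain supernatant. Read 24 h post-dose. Screened in duplicate at 25 uM, DMSO negative control, controls on every plate; actives re-run in concentration series.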
Compound,outcome,AC50
CN(C)c1ccc(C(=O)c2ccc(N(C)C)cc2)cc1,inactive,–
CCC[CH2][Sn]([Cl])([CH2]CCC)[CH2]CCC,inactive,–
C[C@]12C=CC3=C4CCC(=O)C=C4CC[C@H]3[C@@H]1CC[C@@H]2O,–,69.1 nM (active) and 245 nM (active)

# Molecular target: Estrogen receptor (Homo sapiens) + Estrogen receptor beta (Homo sapiens) (UniProt P03372+Q92731)
# Sequence (P03372 whole entry, looked up, the tested form may be a part): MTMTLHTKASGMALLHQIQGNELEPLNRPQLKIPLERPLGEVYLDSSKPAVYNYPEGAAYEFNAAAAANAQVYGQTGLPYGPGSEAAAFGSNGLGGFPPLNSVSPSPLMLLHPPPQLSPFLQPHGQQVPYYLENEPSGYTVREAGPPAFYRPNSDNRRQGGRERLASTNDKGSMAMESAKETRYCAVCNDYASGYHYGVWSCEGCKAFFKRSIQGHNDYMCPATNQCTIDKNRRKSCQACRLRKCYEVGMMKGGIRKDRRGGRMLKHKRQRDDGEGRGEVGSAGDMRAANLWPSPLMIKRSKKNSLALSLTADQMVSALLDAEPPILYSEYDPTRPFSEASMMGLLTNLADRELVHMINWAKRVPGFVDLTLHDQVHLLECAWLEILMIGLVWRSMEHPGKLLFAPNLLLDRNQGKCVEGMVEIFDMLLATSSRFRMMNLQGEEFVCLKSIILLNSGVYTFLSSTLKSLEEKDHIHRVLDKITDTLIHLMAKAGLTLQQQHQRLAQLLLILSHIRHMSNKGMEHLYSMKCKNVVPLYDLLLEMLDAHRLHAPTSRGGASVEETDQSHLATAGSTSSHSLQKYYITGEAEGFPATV
# Sequence (Q92731 whole entry, looked up, the tested form may be a part): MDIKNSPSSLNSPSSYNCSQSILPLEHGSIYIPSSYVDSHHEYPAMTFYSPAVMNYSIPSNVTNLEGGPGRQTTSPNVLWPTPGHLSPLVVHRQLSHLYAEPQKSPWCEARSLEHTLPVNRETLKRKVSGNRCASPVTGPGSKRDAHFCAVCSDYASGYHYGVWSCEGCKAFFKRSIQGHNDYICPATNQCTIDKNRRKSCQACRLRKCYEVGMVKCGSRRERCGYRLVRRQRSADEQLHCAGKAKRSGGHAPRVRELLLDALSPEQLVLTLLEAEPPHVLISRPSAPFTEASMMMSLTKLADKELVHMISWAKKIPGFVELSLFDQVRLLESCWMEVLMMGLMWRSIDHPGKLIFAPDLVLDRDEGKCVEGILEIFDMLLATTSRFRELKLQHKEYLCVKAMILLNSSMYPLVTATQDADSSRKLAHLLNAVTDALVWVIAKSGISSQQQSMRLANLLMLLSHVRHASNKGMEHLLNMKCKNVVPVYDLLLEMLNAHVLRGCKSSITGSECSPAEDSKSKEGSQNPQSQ
# Assay: OT_ER_ERaERb_1440: Odyssey Thera (OT) 24-hour HEK293T Protein-Complementation Assay for Estrogen Receptor-alpha/-beta Homodimer (AID 2283356);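 further: heteromer of ER alpha and ER beta binding domains; hits raise reporter fluorescence and both agonists and antagonists give an increase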
# In short: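 Heterodimerisation of ERα (aa 310-547) and ERβ (aa 263-489) ligand binding domains was tracked as fluorescence gain in stably transfected HEK293T cells following 24 h dosing, normalised to DMSO controls.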
Compound,outcome,AC50
[Cl-].[Cl-].[Hg+2],inactive,–
Nc1ccc(N=Nc2ccccc2)cc1,–,39.4 µM (active)
O=C(Nc1ccccc1)c1ccccc1I,inactive,–
CCCCCCCCCCCCCN1CC(C)OC(C)C1 (stereo not given),inactive,–
CCCCCCCCn1sccc1=O,inactive,–
C[N+](C)(C)CC1CO1 (stereo not given),inactive,–
CC(C)COC(=O)c1ccccc1C(=O)OCC(C)C,–,31.1 µM (active)
